Measurements: the supplement of paper PMC6718421
± gives the uncertainty stated by the source.

Each compound was assayed on Caenorhabditis elegans N2 (wild type) (assay: animals with crystals or spheres in anterior pharynx; higher = more object (crystal/sphere) accumulation). Conditions: 30 µM; 48 h; genotype: wild type N2; stage: L1 start.
Method: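 Synchronized wild-type (N2) C. elegans L1 larvae (50 per well) were incubated in liquid NGM with E. coli HB101 and 30 uM of each wactive for 48 h. Live worms were scored by DIC and polarized-light microscopy for birefringent crystals or non-birefringent spheres in the anterior pharynx. At least 3 biological replicates were run with at least 20 worms each; the value is the mean % of animals carrying objects.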

| SMILES | animals |
| --- | --- |
| O=C(c1ccc(Br)cc1)N1CCN(c2ccc([N+](=O)[O-])cc2)CC1 [wact-381] | 99.5 ± 0.5% |
| Cc1ccccc1C(=O)NCCc1ccccc1 [wact-406] | 0% |
| c1ccc2nc(-c3nc4ccccc4o3)ccc2c1 [wact-40] | 12.5 ± 2.8% |
| Cc1ccc(-c2cnc(-c3ccncc3)o2)cc1 [wact-23] | 0% |
| Brc1ccc(-c2nnc(-c3ccccc3)o2)cc1 [wact-425] | 34.5 ± 9.2% |
| COc1ccccc1CNC(=O)c1ccccc1I [wact-402] | 0% |
| c1csc(-c2cnc3ccccc3n2)c1 [wact-21] | 0% |
| CCCc1nc(-c2ccc(-c3ccc(F)cc3)cc2)no1 [wact-390] | 88.33 ± 0.88% |
| O=C(NCCCCc1ccccc1)c1ccccc1F [wact-400] | 0% |
| O=[N+]([O-])c1ccc(N2CCN(CC3CC=CCC3)CC2)cc1 (stereo not drawn) [wact-47] | 0% |
| CCOc1ccc(-c2cnc3ccccc3n2)cc1 [wact-24] | 69.5 ± 6.4% |
| Ic1cccc(-c2nnc(-c3ccccc3)o2)c1 [wact-51] | 51.5 ± 14% |
| c1ccc(CSc2nnc(-c3ccccc3)o2)cc1 [wact-38] | 95.5 ± 3% |
| O=[N+]([O-])c1ccc(N2CCN(CC3CCCCC3)CC2)cc1 [wact-45] | 0% |
| O=C(Nc1ccc(I)cc1)c1ccco1 [wact-27] | 10 ± 8.3% |
| O=C1CC(N2CCN(c3ccc([N+](=O)[O-])cc3)CC2)C(=O)N1c1ccccc1F (stereo not drawn) [wact-56] | 0% |
| CCC1CCC(N2CCN(c3ccc([N+](=O)[O-])cc3)CC2)CC1 (stereo not drawn) [wact-6] | 3.24 ± 3% |
| c1ccc(-c2noc(-c3cccs3)n2)cc1 [wact-7] | 0% |
| Fc1ccc(-c2cn3ccsc3n2)cc1 [wact-433] | 0% |
| COc1ccc(C=Cc2ccccn2)cc1 [wact-622] | 0% |
| O=[N+]([O-])c1ccc(-n2ccc3ccccc32)cc1 [wact-213] | 40.3 ± 22% |
| O=[N+]([O-])c1ccc(CSc2ccc(Cl)cc2)cc1 [wact-3] | 52.6 ± 13% |
| C=CCSc1nnc(-c2ccc(Cl)cc2Cl)o1 [wact-5] | 0% |
| CCSc1nnc(-c2ccc(Cl)cc2Cl)o1 [wact-4] | 0% |
| O=C(Nc1cccc(Cl)c1)N1CCN(c2ccc([N+](=O)[O-])cc2)CC1 [wact-31] | 0% |
| O=[N+]([O-])c1ccc(N2CCN(CC3CC4C=CC3C4)CC2)cc1 (stereo not drawn) [wact-46] | 0% |
| Clc1ccc(-c2cn3ccsc3n2)cc1 [wact-1] | 0% |
| O=C(Nc1ccc(-c2nc3ccccc3s2)cc1)c1ccccc1F [wact-415] | 100% |
